The text below walks through data of PubChem BioAssay (EPA / NIEHS).

Assay [1] can be described thus: BSK_3C_VCAM1: BioMAP Diversity Plus: 3C Assay for Vascular cell adhesion molecule 1 (VCAM1) Biomarker Activity (AID 2282999; active = hit-call score of the fitted dose curve at least 0.9, where 1 is the maximum; inactive = score below 0.9). The note with it: BioMAP 3C HUVEC, VCAM1 ELISA, cytokine-stimulated; actives raise or lower the signal. The essentials: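 Human umbilical vein endothelial cells (3C system), biomarker read by ELISA 24 h after dosing; bidirectional fit against DMSO baseline. Cytotoxicity tracked by SRB total-protein staining in parallel cultures at biomarker time.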

Assay [2] in a line: BSK_4H_Eotaxin3: BioMAP Diversity Plus: 4H Assay for Eotaxin 3 Biomarker Activity (AID 2283000; active = hit-call score of the fitted dose curve at least 0.9, where 1 is the maximum; inactive = score below 0.9;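 as to outcome: CCL26 protein level quantified by ELISA in parallel with SRB cytotoxicity check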). The note with it: primary human endothelial cells (HUVEC); actives raise or lower the signal. The method in brief:
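Human umbilical vein endothelial cells (BSK_4H system) dosed with test chemical; Eotaxin-3 (CCL26) measured by ELISA 24 h after dosing. Bidirectional curve fitting relative to DMSO negative control as baseline.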

The target in assay [3] is human Peroxisome Proliferator-activated Receptor alpha (PPARa), PPARA (gene 5465) (UniProt Q07869). The assay can be described thus: ATG_PPARa_TRANS: Attagene TRANS-FACTORIAL HepG2 Assay for human Peroxisome Proliferator-activated Receptor alpha (PPARa) (AID 2283001). The essentials: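 HepG2 cells transiently transfected with multiplexed GAL4-UAS reporters driven by exogenous chimeric NR-Gal4 proteins; reporter mRNA measured after 24 h dosing. Read-out by RT-PCR, 6-FAM labelling, HpaI digestion and capillary electrophoresis; gain of signal versus DMSO.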
human Peroxisome Proliferator-activated Receptor alpha (PPARa), PPARA (gene 5465), sequence (Q07869 whole entry, looked up, the tested form may be a part): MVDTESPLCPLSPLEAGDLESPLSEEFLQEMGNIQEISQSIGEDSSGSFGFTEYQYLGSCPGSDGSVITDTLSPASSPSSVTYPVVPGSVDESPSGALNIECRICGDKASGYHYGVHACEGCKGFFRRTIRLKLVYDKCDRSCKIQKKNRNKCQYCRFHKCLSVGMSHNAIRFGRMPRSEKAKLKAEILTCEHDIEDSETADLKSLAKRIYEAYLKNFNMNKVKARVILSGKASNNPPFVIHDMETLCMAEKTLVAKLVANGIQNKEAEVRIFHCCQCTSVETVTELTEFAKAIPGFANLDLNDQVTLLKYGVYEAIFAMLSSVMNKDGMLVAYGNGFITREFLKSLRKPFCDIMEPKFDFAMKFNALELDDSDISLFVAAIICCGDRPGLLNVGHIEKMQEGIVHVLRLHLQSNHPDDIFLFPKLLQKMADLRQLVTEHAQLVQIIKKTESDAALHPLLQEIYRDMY

The target in assay [4] is human Peroxisome Proliferator-activated Receptor delta (PPARd), PPARD (gene 5467) (UniProt Q03181). The assay can be described thus: ATG_PPARd_TRANS: Attagene TRANS-FACTORIAL HepG2 Assay for human Peroxisome Proliferator-activated Receptor delta (PPARd) (AID 2283002). The essentials: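 Fluorescence from capillary electrophoresis of labelled RT-PCR reporter fragments gives the signal; DMSO sets baseline. Cells: HepG2 transiently carrying GAL4-UAS reporter units plus chimeric nuclear receptor-Gal4 proteins, exposed to chemicals for 24 h.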
human Peroxisome Proliferator-activated Receptor delta (PPARd), PPARD (gene 5467), sequence (Q03181 whole entry, looked up, the tested form may be a part): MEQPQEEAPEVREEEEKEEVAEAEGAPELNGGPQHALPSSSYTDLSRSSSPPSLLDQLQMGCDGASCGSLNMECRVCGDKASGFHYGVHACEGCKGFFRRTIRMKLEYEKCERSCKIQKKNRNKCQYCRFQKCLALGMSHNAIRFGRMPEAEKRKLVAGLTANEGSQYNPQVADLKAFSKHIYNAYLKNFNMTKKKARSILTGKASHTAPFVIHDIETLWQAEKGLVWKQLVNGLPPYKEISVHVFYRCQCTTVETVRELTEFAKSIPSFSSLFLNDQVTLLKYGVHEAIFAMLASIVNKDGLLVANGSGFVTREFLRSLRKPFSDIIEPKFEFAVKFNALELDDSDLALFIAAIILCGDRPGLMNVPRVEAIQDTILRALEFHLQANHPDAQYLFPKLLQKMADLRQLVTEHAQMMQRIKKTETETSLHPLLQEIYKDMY

Read-out in assay [5]: Intercellular Adhesion Molecule 1 (ICAM1), ICAM1 (gene 3383)
The assay can be described thus: BSK_3C_ICAM1: BioMAP Diversity Plus: 3C Assay for Intercellular Adhesion Molecule 1 (ICAM1) Biomarker Activity (AID 2283003; active = hit-call score of the fitted dose curve at least 0.9, where 1 is the maximum; inactive = score below 0.9). The note with it: primary human endothelial cells (HUVEC); actives raise or lower the signal. The essentials:
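ICAM-1 levels measured by ELISA after HUVEC cultures in the 3C system had been dosed for 24 h. Gain or loss of signal relative to DMSO was fitted in both directions.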

Assay [6] addresses Retinoic acid receptor alpha (Homo sapiens) (UniProt P10276). The assay can be described thus: ATG_RARa_TRANS: Attagene TRANS-FACTORIAL HepG2 Assay for human Retinoic Acid Receptor alpha (RARa) (AID 2283005).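 As to AC50: potency for increased reporter signal meaning RARa activation over DMSO.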 The method in brief:
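HepG2 transiently transfected with multiplex GAL4-UAS reporter units including a human RARa–GAL4 chimera; 24 h compound exposure. Reporter mRNA quantified by RT-PCR, 6-FAM labeling and capillary electrophoresis; gain of signal versus DMSO.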

Assay [7] is described as follows: BSK_3C_Proliferation: Cell Proliferation Assessment in the BioMAP Diversity Plus: 3C Assay (AID 2283006; active = hit-call score of the fitted dose curve at least 0.9, where 1 is the maximum; inactive = score below 0.9;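 as to AC50: potency may reflect either rise or fall in cell number versus DMSO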). The following applies: primary human endothelial cells (HUVEC). The essentials: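 Read-out is total protein by SRB absorbance at 560 nm, taken as a proxy for relative cell number. Primary human umbilical vein endothelium cultured below confluence was dosed for 48 h, TCA-fixed and SRB-stained; curves were fitted bidirectionally versus DMSO.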

Assay [8] deals with Peroxisome proliferator-activated receptor gamma (Homo sapiens) (UniProt P37231). The assay can be described thus: ATG_PPARg_TRANS: Attagene TRANS-FACTORIAL HepG2 Assay for human Peroxisome Proliferator-activated Receptor-gamma (PPARg) (AID 2283007). The method in brief:
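Multiplexed reporter transcription units in HepG2, 24 h dosing, reporter transcripts quantified by fluorescent RT-PCR and capillary electrophoresis. Increase over DMSO scored.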

Assay [9] addresses Nuclear receptor subfamily 1 group I member 2 (Homo sapiens) (UniProt O75469). The assay can be described thus: ATG_PXR_TRANS: Attagene TRANS-FACTORIAL HepG2 Assay for human Pregnane X Receptor (PXR) (AID 2283008). The essentials: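 Read-out is fluorescence of labelled reporter cDNA fragments separated by capillary electrophoresis after RT-PCR and HpaI digestion. Source: HepG2 cells carrying PXR-GAL4/UAS reporter constructs, treated 24 h; activity fitted upward relative to DMSO.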

Assay [10] addresses human RAR-related Orphan Receptor beta (RORb), RORB (gene 6096) (UniProt Q92753). The assay can be described thus: ATG_RORb_TRANS: Attagene TRANS-FACTORIAL HepG2 Assay for human RAR-related Orphan Receptor beta (RORb) (AID 2283010). The method in brief:
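Readout is reporter-gene mRNA induction, detected as fluorescence after RT-PCR and capillary electrophoresis, fitted for gain of signal against DMSO controls. Transiently transfected HepG2 liver cells carrying GAL4-UAS reporter constructs were treated for 24 hours.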

The target of assay [11] is Retinoic acid receptor RXR-alpha (Homo sapiens) (UniProt P19793). The assay can be described thus: ATG_RXRa_TRANS: Attagene TRANS-FACTORIAL HepG2 Assay for human Retinoid X Receptor alpha (RXRa) (AID 2283012). The method in brief: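 Transient transfection of human HepG2 with multiple GAL4-UAS reporter constructs; 24 h compound exposure; total RNA isolated, reverse-transcribed, PCR-amplified, 6-FAM labelled, HpaI-cut, resolved by capillary electrophoresis. Positive-direction fit versus DMSO.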
Retinoic acid receptor RXR-alpha (Homo sapiens), sequence (P19793 whole entry, looked up, the tested form may be a part): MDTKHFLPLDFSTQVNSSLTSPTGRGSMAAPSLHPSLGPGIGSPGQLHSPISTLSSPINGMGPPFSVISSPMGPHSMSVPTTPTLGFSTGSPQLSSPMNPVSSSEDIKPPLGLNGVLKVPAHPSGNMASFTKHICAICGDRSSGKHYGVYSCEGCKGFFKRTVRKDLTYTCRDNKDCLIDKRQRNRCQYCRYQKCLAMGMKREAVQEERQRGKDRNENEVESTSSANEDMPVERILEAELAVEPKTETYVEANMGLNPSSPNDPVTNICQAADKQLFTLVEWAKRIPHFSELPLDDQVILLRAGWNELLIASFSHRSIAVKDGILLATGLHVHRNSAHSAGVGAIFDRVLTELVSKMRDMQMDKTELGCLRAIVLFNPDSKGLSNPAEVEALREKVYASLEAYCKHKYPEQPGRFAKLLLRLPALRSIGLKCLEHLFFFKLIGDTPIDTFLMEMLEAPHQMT

For assay [12], the target named is human Retinoid X Receptor beta (RXRb), RXRB (gene 6257) (UniProt P28702). The assay can be described thus: ATG_RXRb_TRANS: Attagene TRANS-FACTORIAL HepG2 Assay for human Retinoid X Receptor beta (RXRb) (AID 2283013). The method in brief:
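Transfect HepG2 with GAL4-UAS multi-reporter constructs (chimeric NR-Gal4, TRANS format); dose compound 24 h; isolate RNA, RT-PCR, FAM primer extension, HpaI digest; quantify by capillary electrophoresis; positive direction vs DMSO.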

In assay [13] the target is human Thyroid Receptor alpha (THRa1), THRA (gene 7067) (UniProt P10827). The assay can be described thus: ATG_THRa1_TRANS: Attagene TRANS-FACTORIAL HepG2 Assay for human Thyroid Receptor alpha (THRa1) (AID 2283014). The essentials:
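Transcripts from GAL4-UAS-driven reporters, measured after 24 h compound exposure by RT-PCR plus capillary electrophoresis of 6-FAM-labeled fragments, were fitted for gain of signal relative to DMSO. Cells: transiently transfected HepG2 expressing NR-Gal4 chimeras.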

Read-out in assay [14]: E-selectin (Homo sapiens) (UniProt P16581)
The assay can be described thus: BSK_3C_Eselectin: BioMAP Diversity Plus: 3C Assay for Eselectin Biomarker Activity (AID 2283015; active = hit-call score of the fitted dose curve at least 0.9, where 1 is the maximum; inactive = score below 0.9;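 as to outcome: cell surface E-selectin protein quantified by ELISA 24 h after dosing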). The following applies: primary human endothelial cells (HUVEC); actives raise or lower the signal. The essentials:
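E-selectin ELISA readout, fitted bidirectionally relative to DMSO, taken 24 h post-dosing in HUVEC cultures of the 3C system. Overt cytotoxicity tracked with sulforhodamine B staining of parallel wells.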

Read-out in assay [15]: Interleukin-1 alpha (IL1a), IL1A (gene 3552)
The assay can be described thus: BSK_BE3C_IL1a: BioMAP Diversity Plus: BE3C Assay for Interleukin-1 alpha (IL1a) Biomarker Activity (AID 2283016; active = hit-call score of the fitted dose curve at least 0.9, where 1 is the maximum; inactive = score below 0.9). The following applies: primary human bronchial epithelial cells; actives raise or lower the signal. The essentials: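 BE3C primary human bronchial epithelium; cpd 24 h; IL-1a by ELISA; bidirectional fit vs DMSO; parallel SRB (0.1% SRB, 10% TCA fix, 560 nm) for cytotoxicity.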

Read-out in assay [16]: Monocyte Chemoattractant Protein-1 (MCP1), CCL2 (gene 6347)
The assay can be described thus: BSK_3C_MCP1: BioMAP Diversity Plus: 3C Assay for Monocyte Chemoattractant Protein-1 (MCP1) Biomarker Activity (AID 2283017; active = hit-call score of the fitted dose curve at least 0.9, where 1 is the maximum; inactive = score below 0.9). The following applies: primary human endothelial cells (HUVEC); actives raise or lower the signal. The essentials: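 MCP-1 was measured by ELISA 24 h after dosing in primary HUVEC 3C cultures and fitted in both directions relative to DMSO; cytotoxicity was checked by SRB total-protein staining in parallel wells.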

Read-out in assay [17]: Monocyte Chemoattractant Protein-1 (MCP1), CCL2 (gene 6347)
The assay can be described thus: BSK_4H_MCP1: BioMAP Diversity Plus: 4H Assay for Monocyte Chemoattractant Protein-1 (MCP1) Biomarker Activity (AID 2283018; active = hit-call score of the fitted dose curve at least 0.9, where 1 is the maximum; inactive = score below 0.9). The note with it: primary human endothelial cells (HUVEC); actives raise or lower the signal. The essentials: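 ELISA read-out of MCP-1 from human vascular endothelial primary cells taken at 24 hours after compound exposure. Activity was fitted in both directions relative to DMSO, which served as negative control.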

Assay [18] addresses human Retinoic Acid Receptor beta (RARb), RARB (gene 5915) (UniProt P10826). The assay can be described thus: ATG_RARb_TRANS: Attagene TRANS-FACTORIAL HepG2 Assay for human Retinoic Acid Receptor beta (AID 2283004). The method in brief: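 Induction of reporter mRNA from a chimeric RARb-Gal4 construct was measured by RT-PCR, FAM labelling, HpaI digestion and capillary electrophoresis. Measurements followed 24 h compound treatment of transiently transfected human HepG2 liver cells, with DMSO as baseline.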

For assay [19], the target named is human Retinoic Acid Receptor gamma (RARg), RARG (gene 5916) (UniProt P13631). The assay can be described thus: ATG_RARg_TRANS: Attagene TRANS-FACTORIAL HepG2 Assay for human Retinoic Acid Receptor gamma (RARg) (AID 2283009). The method in brief: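 Transient transfection of HepG2 with multi-reporter constructs, then 24 h chemical treatment. Total RNA isolated, reverse-transcribed, PCR-amplified, fluorescently labelled and resolved by capillary electrophoresis; activity scored as mRNA induction versus DMSO.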
human Retinoic Acid Receptor gamma (RARg), RARG (gene 5916), sequence (P13631 whole entry, looked up): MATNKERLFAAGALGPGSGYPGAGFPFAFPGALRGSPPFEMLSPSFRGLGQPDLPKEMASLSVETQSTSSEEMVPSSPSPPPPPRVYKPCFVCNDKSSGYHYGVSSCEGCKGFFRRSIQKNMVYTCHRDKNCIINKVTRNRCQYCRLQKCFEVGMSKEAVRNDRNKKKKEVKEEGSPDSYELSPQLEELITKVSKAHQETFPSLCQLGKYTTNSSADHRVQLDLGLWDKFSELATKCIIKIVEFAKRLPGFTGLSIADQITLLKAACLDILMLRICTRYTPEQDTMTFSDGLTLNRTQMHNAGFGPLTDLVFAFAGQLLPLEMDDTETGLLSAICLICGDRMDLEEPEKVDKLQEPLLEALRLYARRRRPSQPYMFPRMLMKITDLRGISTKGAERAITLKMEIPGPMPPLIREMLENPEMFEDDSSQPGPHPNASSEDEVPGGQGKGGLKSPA

For assay [20], the target named is human RAR-related Orphan Receptor gamma (RORg), RORC (gene 6097) (UniProt P51449). The assay can be described thus: ATG_RORg_TRANS: Attagene TRANS-FACTORIAL HepG2 Assay for human RAR-related Orphan Receptor gamma (RORg) (AID 2283011). The essentials:
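Reporter transcripts from a transfected RORg-GAL4 chimera in HepG2 cells were quantified 24 h after dosing by RT-PCR, 6-FAM labelling, HpaI digestion and capillary electrophoresis; increases over DMSO baseline were fitted.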

Results filed as inconclusive are left out. Activity calls are given as the source filed them. The calls were made as follows, unless noted: active = hit-call score of the fitted dose curve at least 0.9, where 1 is the maximum; inconclusive = response in the unintended direction; inactive = score below 0.9.

Nuclear receptor subfamily 1 group I member 2 (Homo sapiens), sequence (O75469 whole entry, looked up, the tested form may be a part): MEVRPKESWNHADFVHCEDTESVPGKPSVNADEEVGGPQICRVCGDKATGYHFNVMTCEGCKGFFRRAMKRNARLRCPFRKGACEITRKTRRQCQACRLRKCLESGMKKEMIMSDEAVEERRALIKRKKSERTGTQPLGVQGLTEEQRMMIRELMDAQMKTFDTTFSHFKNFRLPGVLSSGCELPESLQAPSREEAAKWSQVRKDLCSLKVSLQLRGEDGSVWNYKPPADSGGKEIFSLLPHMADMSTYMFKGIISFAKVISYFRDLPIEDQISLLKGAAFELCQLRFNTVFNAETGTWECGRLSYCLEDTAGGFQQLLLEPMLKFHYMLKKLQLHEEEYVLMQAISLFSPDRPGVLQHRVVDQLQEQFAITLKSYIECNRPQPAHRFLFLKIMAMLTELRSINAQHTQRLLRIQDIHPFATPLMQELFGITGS
human RAR-related Orphan Receptor beta (RORb), RORB (gene 6096), sequence (Q92753 whole entry, looked up, the tested form may be a part): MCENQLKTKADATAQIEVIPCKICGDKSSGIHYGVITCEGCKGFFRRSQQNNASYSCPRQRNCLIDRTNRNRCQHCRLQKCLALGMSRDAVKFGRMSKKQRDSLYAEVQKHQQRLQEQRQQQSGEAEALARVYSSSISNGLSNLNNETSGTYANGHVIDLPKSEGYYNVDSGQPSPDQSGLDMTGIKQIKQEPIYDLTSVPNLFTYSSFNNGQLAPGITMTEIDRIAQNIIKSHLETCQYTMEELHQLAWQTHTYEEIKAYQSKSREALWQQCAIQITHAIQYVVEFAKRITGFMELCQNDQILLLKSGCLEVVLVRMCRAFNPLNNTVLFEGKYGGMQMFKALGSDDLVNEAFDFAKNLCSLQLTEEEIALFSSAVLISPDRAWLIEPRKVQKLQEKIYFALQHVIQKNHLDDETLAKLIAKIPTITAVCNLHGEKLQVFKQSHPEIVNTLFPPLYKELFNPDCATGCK
human Retinoid X Receptor beta (RXRb), RXRB (gene 6257), sequence (P28702 whole entry, looked up, the tested form may be a part): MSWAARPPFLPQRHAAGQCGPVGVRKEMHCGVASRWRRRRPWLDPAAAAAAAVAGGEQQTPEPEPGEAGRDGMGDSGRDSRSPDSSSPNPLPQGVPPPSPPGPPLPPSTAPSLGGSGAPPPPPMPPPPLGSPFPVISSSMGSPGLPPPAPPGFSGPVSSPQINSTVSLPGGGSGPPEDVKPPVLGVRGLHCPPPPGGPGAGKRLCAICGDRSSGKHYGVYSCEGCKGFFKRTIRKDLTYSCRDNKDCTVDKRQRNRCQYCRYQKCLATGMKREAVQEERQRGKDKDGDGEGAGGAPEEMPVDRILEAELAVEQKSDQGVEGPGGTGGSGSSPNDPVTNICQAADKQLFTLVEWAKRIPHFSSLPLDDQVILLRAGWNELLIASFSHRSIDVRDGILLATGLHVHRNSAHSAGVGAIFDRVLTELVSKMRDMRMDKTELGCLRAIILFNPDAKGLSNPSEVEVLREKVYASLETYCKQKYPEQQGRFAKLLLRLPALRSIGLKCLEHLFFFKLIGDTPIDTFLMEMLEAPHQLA
human Thyroid Receptor alpha (THRa1), THRA (gene 7067), sequence (P10827 whole entry, looked up, the tested form may be a part): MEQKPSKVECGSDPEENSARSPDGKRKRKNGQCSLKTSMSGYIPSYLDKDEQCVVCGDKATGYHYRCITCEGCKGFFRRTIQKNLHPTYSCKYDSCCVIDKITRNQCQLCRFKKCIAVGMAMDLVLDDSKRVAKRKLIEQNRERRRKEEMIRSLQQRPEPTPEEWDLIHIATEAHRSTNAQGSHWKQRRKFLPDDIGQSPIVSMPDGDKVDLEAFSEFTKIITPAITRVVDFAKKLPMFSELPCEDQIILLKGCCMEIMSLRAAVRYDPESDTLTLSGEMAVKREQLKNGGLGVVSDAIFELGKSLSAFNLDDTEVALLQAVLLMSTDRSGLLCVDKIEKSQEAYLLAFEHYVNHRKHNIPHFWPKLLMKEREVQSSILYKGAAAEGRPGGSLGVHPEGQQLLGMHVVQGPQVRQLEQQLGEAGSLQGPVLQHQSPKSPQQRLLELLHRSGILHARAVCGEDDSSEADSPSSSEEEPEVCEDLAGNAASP
E-selectin (Homo sapiens), sequence (P16581 whole entry, looked up): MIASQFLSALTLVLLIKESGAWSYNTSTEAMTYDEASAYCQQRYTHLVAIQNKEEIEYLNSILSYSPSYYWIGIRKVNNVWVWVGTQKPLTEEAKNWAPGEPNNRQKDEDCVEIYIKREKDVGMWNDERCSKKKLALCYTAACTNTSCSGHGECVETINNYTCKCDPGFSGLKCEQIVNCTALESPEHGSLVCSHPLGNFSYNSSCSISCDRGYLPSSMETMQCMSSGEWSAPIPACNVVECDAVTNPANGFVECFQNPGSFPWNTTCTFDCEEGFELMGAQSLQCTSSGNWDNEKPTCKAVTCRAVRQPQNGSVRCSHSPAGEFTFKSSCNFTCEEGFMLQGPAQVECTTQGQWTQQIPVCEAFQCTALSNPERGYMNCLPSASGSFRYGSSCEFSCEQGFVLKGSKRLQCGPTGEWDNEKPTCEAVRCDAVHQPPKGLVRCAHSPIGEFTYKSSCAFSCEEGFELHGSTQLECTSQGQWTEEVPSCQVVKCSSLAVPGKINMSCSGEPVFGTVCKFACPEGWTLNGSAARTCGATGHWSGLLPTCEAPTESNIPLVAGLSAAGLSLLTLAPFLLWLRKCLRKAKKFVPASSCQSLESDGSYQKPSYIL
Retinoic acid receptor alpha (Homo sapiens), sequence (P10276 whole entry, looked up, the tested form may be a part): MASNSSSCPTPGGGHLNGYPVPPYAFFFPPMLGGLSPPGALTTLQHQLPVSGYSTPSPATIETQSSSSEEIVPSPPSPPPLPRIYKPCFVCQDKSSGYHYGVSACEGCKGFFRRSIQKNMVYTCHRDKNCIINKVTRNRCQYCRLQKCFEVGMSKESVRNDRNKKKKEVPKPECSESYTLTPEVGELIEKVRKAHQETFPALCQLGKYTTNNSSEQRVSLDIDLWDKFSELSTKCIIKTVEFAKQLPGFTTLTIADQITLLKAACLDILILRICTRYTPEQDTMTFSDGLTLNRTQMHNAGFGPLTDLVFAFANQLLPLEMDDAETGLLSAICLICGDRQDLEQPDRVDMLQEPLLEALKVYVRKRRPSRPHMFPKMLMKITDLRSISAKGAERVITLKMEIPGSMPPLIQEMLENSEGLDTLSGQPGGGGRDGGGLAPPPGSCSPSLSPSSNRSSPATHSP

In general, AC50 refers to the concentration at which the activity in the assay is half-maximal. Consider `O=C1C2CC=CCC2C(=O)N1SC(Cl)(Cl)Cl` (stereo unspecified), for which the AC50 in assay [1] is 26.6 µM (active); in assay [7], 32.4 µM (active); in [15], 11.2 µM (active). Besides, the result in assay [2], in assay [3], in assay [4], in [5], in [6] and in assay [8] was inactive. Moreover, the call in [9], in [10], in assay [11], in assay [12], in assay [13] and in assay [14] was inactive. The result in assay [16] and in assay [17] was inactive.

In the case of `CCCCOCN(C(=O)CCl)c1c(CC)cccc1CC`, the AC50 in [1] is 27.4 µM (active); in assay [2] it was 36.1 µM (active); in assay [5], 32.2 µM (active); in [7] it was 28.2 µM (active); in [8] it was 1.38 µM (active); in [14], 19.3 µM (active). Besides, the results for the half-maximal activity concentration (AC50) in assay [15] and in assay [17] were 36.5 µM (active) and 25.6 µM (active), respectively. In addition, the call in [3], in [9], in [10], in [11], in assay [12] and in assay [13] was inactive.

`O=c1n(Cl)c(=O)n(Cl)c(=O)n1Cl`: the outcome in assay [1], in [2], in assay [3], in assay [4], in [5] and in assay [18] was inactive. The outcome in assay [6], in [7], in [8], in assay [9], in assay [19] and in assay [10] was inactive. Besides, the compound was called inactive in assay [20], in assay [11], in [12], in assay [14], in assay [15] and in assay [17].

`CC(C)Oc1cccc(NC(=O)c2ccccc2C(F)(F)F)c1`: the result in [1], in assay [2], in assay [3], in assay [4], in assay [5] and in assay [18] was inactive. The compound was called inactive in assay [6], in assay [7], in [19], in assay [10], in assay [20] and in assay [11]. Moreover, the compound was classed as inactive in assay [12], in assay [13], in [14], in [15] and in assay [17]. Also, the results for the AC50 in assay [8] and in assay [9] were 30.9 µM (active) and 23.4 µM (active), respectively.

For `CCCCC(C#N)(Cn1cncn1)c1ccc(Cl)cc1` (stereo unspecified), the outcome in [1], in assay [2], in [3], in assay [5], in assay [18] and in [7] was inactive. The compound was classed as inactive in assay [8], in assay [9], in [19], in assay [20], in [12] and in assay [14]. Besides, the outcome in [15], in [16] and in assay [17] was inactive. In [6], the AC50 is 19.7 µM (active).

In the case of `COP(=O)(OC)O/C(C)=C/C(=O)N(C)C`, the outcome in assay [1], in assay [2], in assay [3], in assay [4], in assay [5] and in assay [7] was inactive. The compound was called inactive in [8], in [9], in [19], in assay [10], in assay [20] and in assay [13]. Moreover, the result in [14], in assay [15] and in [17] was inactive.

On to `CC(C)=CC1C(C(=O)OCc2coc(Cc3ccccc3)c2)C1(C)C` (stereo unspecified), for which the outcome in [1], in [3], in assay [4], in assay [5], in assay [18] and in [6] was inactive. Besides, the outcome in [9], in [19], in [11], in assay [12], in assay [13] and in assay [15] was inactive. The outcome in [17] was inactive. In addition, the AC50 in [2] was 8.05 µM (active); in assay [7], 10.3 µM (active); in assay [8], 13.1 µM (active); in assay [14] it was 8.92 µM (active).
